Assay outcomes as filed in PubChem.
LYPLA2 inh: LYPLA2 inhibitors, primary screen, counter-screen for PME1 inhibitor project, biochemical, fluorescence polarization, FP-Rh probe ABPP. recombinant LYPLA2. inhibition, % at 5.9 µM. 320,000 tested, 0.38% active. AID 2177, 2009;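 active means inhibition above the screen-wide mean plus 3 SD, limit set per campaign, cut at about 26% in these data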;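 further: 0% = LYPLA2 with DMSO and 100% = wells lacking LYPLA2 enzyme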
Target sequence (O95372 whole entry, looked up): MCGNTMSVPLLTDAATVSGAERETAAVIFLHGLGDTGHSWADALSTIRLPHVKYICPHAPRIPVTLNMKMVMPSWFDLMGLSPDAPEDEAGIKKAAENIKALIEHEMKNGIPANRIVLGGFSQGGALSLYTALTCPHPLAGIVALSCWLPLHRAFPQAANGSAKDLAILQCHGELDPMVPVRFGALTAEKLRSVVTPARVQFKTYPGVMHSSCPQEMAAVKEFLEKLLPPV
GSTO1 inh: inhibitors of recombinant GSTO1, primary screen, counter-screen for RBBP9 inhibitor project, biochemical, fluorescence polarization | activity-based probe fluorescence polarization | Glutathione S-transferase omega-1 (Homo sapiens), P78417 | AID 1974, 2009 | inhibition, % at 5.96 µM | 300,000 tested, 1.1% active;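 active means inhibition above the campaign mean inhibition plus 3 SD, cut at about 35% in these data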;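 further: 0% = GSTO1-1 with DMSO and 100% = wells lacking GSTO1-1 enzyme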
Target sequence (P78417 whole entry, looked up): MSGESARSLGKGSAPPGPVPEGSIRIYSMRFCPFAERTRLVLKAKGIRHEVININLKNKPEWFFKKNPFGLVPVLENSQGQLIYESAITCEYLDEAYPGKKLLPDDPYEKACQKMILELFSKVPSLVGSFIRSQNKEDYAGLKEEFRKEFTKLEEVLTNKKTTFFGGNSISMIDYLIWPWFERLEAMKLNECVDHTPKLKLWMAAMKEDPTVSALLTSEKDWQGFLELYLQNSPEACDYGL
PME-1 primary: PME-1 inhibitors via competitive probe labeling, primary screen, biochemical, fluorescence polarization, FP-Rh probe, HTS; Protein phosphatase methylesterase 1 (Homo sapiens), Q9Y570; AID 2130, 2009; recombinant PME-1; 320,000 tested, 0.53% active; inhibition, % at 5.9 µM;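 active means inhibition above the campaign mean of all compounds plus 3 SD, cut at about 26% in these data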;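 further: competitive labeling of PME-1 active site by serine hydrolase directed probe; 0% = PME-1 with DMSO and 100% = wells lacking PME-1 enzyme; inhibitors block probe labeling so polarization falls and inhibition rises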
Fam108B inh: mouse Fam108B serine hydrolase inhibitors, primary screen, counter-screen for RBBP9 inhibitor project, biochemical, fluorescence polarization | recombinant Fam108B, FP-Rh probe fluorescence polarization | 300,000 tested, 0.33% active | inhibition, % at 9.51 µM | AID 1947, 2009;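 active means inhibition above the screen mean inhibition plus 3 SD, computed separately per campaign, cut at about 18% in these data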;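 further: inhibitors lower polarization as less probe binds the enzyme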
LYPLA1 inh: LYPLA1 inhibitors, primary screen, counter-screen for PME1 inhibitor project, biochemical, fluorescence polarization, FP-Rh probe ABPP; AID 2174, 2009; 320,000 tested, 0.16% active; Acyl-protein thioesterase 1 (Homo sapiens), O75608; inhibition, % at 5.9 µM; recombinant LYPLA1;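 active means inhibition above the mean of all tested compounds plus 3 SD, set per campaign, cut at about 14% in these data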;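 further: inhibitors block serine hydrolase probe labeling of LYPLA1 so polarization falls; 0% = enzyme with DMSO and 100% = wells lacking LYPLA1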
PAD4 inh: human PAD4 inhibitors, primary screen, biochemical, fluorescence polarization, 1536-well format; AID 485272, 2010; inhibition, % at 6.36 µM; 330,000 tested, 0.41% active; recombinant PAD4, RCA probe fluorescence polarization; Protein-arginine deiminase type-4 (Homo sapiens), Q9UM07;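 active means percent inhibition above a cutoff equal to the mean of all tested compounds plus 3 SD, cut at about 15% in these data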;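 further: 0% = PAD4 with RCA probe and DMSO and 100% = probe without PAD4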
GSTO1 inh conf: GSTO1 inhibitor hit confirmation, counter-screen for RBBP9 inhibitor project, biochemical, fluorescence polarization, triplicate | 2,400 tested, 54% active | AID 2176, 2009 | inhibition, % at 5.96 µM | shares compounds with GSTO1 inh | recombinant GSTO1, probe fluorescence polarization;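 active means inhibition above the primary screen's cutoff, its mean inhibition plus 3 SD, cut at about 35% in these data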;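 further: loss of polarization as inhibitors block binding of rhodamine sulfonate ester activity probe; 0% = GSTO1 with DMSO and 100% = wells lacking GSTO1 enzyme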
GSTO1 recomb ABPP: inhibitors of purified human GSTO1, late-stage follow-up, biochemical, gel ABPP, SE-Rh probe, percent inhibition; shares compounds with GSTO1 inh; recombinant GSTO1, gel ABPP SE-Rh probe fluorescence; inhibition, % at 1 µM; 130 tested, 30% active; AID 463110, 2010;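 active means inhibition of the enzyme GSTO1 above about 75%, limit read from the data; inactive means inhibition below that limit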
An asterisk follows results filed as active; x = not tested or not shown. Hits are enriched below; roughly 1.8% of the tested compounds scored in any of these assays.

SMILES	LYPLA2 inh	GSTO1 inh	PME-1 primary	Fam108B inh	LYPLA1 inh	PAD4 inh	GSTO1 inh conf	others
COC/C=C/C1=CC2=CC(=O)C(C)(OC(=O)c3cnc4ccccc4n3)C(=O)C2=CN1CCc1c[nH]c2ccccc12 (centres undefined)	-2.3	45.4*	0.3	7.6	-3.4	0.1	5.7
COc1ccc(-n2nnnc2SC(C)C(=O)NC2CCCC2)cc1 (centres undefined)	0.0	x	0.2	x	-1.7	-0.8	x
COc1cc(CNc2ccc(N3CCCC3)cc2)cc(Cl)c1OC	2.5	59.0*	6.0	7.2	-0.1	-10.3	56.5*
CC1(C)CC(=O)C(C=Nc2ccc(O)c(N=CC3=C(O)CC(C)(C)CC3=O)c2)=C(O)C1	4.8	85.0*	-4.1	-0.6	-2.4	-12.9	67.0*
Cc1nc(C)c(-c2csc(Nc3cccc(O)c3)n2)s1	-2.5	-3.8	-3.2	10.5	-4.1	1.7	x
O=C1/C(=C/c2cccnc2)SC(=S)N1Nc1ccccc1	7.6	52.3*	-0.3	0.1	0.8	-10.5	18.8
Cc1cc(C)c(S(=O)(=O)c2ccccc2Cl)c(=O)[nH]1	-6.7	-3.4	3.5	2.6	-5.0	0.0	x
Oc1ccc(Br)cc1-c1ccnn1-c1ccccc1	-10.6	6.3	-2.6	-3.1	-7.6	4.3	x
Cn1c(=O)c2[nH]c(-c3ccccc3O)nc2n(C)c1=O	-5.1	38.0*	10.9	4.9	-1.0	-2.5	13.3
N#CC(c1nc2ccccc2nc1N1CCCC1)S(=O)(=O)c1ccccc1 (centres undefined)	0.2	53.2*	15.9	7.3	-1.8	-7.7	56.2*
CCc1n[nH]c(=S)n1/N=C/c1c(O)ccc2ccccc12	6.7	37.8*	5.0	-0.2	4.9	-0.6	7.7
CC(C)=CCc1c(O)c(CC=C(C)C)c2c(c1O)-c1cc(O)c(O)cc1CC2	0.3	38.9*	10.9	2.0	-3.1	1.9	-6.8
O=C(N/N=C/c1cccnc1)c1cc(O)c(O)c(O)c1	-8.4	50.2*	-8.1	-8.1	-4.7	-0.2	11.1
O=C(O)c1ccc2cccc(O)c2n1	-0.6	39.2*	-2.6	2.5	-1.9	-0.9	22.2
O=C(c1[nH]ncc1-c1cccc(Br)c1)C1CO1 (centres undefined)	2.6	82.1*	1.3	-2.6	2.6	5.9	89.7*	GSTO1 recomb ABPP=71.0
O=C1c2ccccc2NC(c2ccc(-c3ccccc3F)o2)N1O (centres undefined)	-0.8	x	7.5	x	0.3	-4.0	x
CCN(c1ccccc1)S(=O)(=O)c1ccc(OC)c(NC(=O)CNC)c1	-3.8	-12.7	-3.7	-4.7	0.4	-12.9	x
Oc1ccc(/C=N/Nc2ccc(Cl)nn2)cc1O	-6.1	59.7*	-0.8	-0.5	-1.5	-1.1	13.7
COCC(C)NC(=O)CSc1nc2cc(S(=O)(=O)N3CCCCC3)ccc2o1 (centres undefined)	-1.7	x	7.8	x	-1.2	-1.5	x
c1ccc(-c2ccc(C3=Nn4c(Cn5nnc6ccccc65)nnc4SC3)cc2)cc1	-9.2	56.3*	-15.3	-12.2	1.6	-7.3	-9.1
COc1ccc(Sc2ccc(/C=C3\C(=O)NN(c4ccccc4)C3=O)o2)cc1	-7.2	42.4*	10.3	8.6	-2.2	0.1	58.1*
O=S(=O)(Nc1cccc(S(=O)(=O)N2CCCCC2)c1)c1ccc(Cl)s1	x	x	x	x	x	-7.8	x
